Reference: PubChem BioAssay AID651640 (Broad Institute, 2012)
Screen size: about 350,000 compounds; about 6,000 (1.7%) were called active. Another 5% or so got no clear call; they are omitted. Many of the other results were omitted from the sample, so actives are more common in it than they were. Unmarked numbers belong to inactive results. Cut-off read from the data, not from the text of the source: active = CPE inhibition above about 20% (passing the limit was not always enough); inconclusive = no clear call, values can overlap the other calls; tested in BHK-21 cells.

Assay: inhibitors of DENV2 cytopathic effect, primary screen, cell-based, plate reader, single concentration (AID 651640);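 note: 0% = median of neutral control wells and 100% = median of positive control wells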
Details: DENV2-infected cells, cytopathic effect rescue, at 9.99 µM, hits give high values

| Compound | CPE inhibition |
| --- | --- |
| Cc1ccccc1S(=O)(=O)N1[C@@H](c2cccc(Cl)c2)C(C(=O)O)=CC[C@H]1c1ccc(Cl)cc1 | 6.18% |
| Cc1ccc(C(=O)N2CCN(S(=O)(=O)N3CCOCC3)CC2)cc1 | -4.28% |
| CN1C(=O)c2cc(NC(=O)C3CC3)ccc2OC[C@@H]2O[C@@H](CC(=O)NCC3CCCCC3)CC[C@@H]21 | -7.29% |
| CO[C@@H]1CN(C)C(=O)c2cc(NC(=O)c3ccccc3)ccc2OC[C@@H](C)N(C(C)=O)C[C@@H]1C | -5.72% |
| O=C(Cc1ccncc1)N[C@H]1CC[C@H](CCn2cc(-c3ccccc3F)nn2)O[C@@H]1CO | -5% |
| C[C@@H]1CCCCO[C@H](CN(C)Cc2ccccc2)[C@H](C)CN([C@@H](C)CO)C(=O)c2cc(NC(=O)Nc3cccc4ccccc34)ccc2O1 | -25.3% |
| C[C@H]1CCCCO[C@H](CN(C)Cc2ccc(C(F)(F)F)cc2)[C@@H](C)CN([C@@H](C)CO)C(=O)c2cc(NC(=O)C3CCCCC3)ccc2O1 | -17.3% |
| C[C@H](CO)N1C[C@H](C)[C@H](CN(C)Cc2ccccc2)OCCCC[C@H](C)Oc2ccc(NC(=O)c3ccccc3)cc2C1=O | -7.82% |
| C[C@@H]1CN([C@H](C)CO)S(=O)(=O)c2ccc(C#CCC3CCCC3)cc2O[C@H]1CN(C)C(=O)CC1CC1 | 9.35% |
| CCNC(=O)C[C@H]1CC[C@@H]2[C@H](COC[C@H](O)CN2C(=O)Nc2c(C)noc2C)O1 | -1.85% |
| CCN(CC)S(=O)(=O)c1ccc(OC)c(NC(=O)CCc2c(C)noc2C)c1 | -4.63% |
| C[C@@H]1CN([C@H](C)CO)C(=O)c2cc(C#CCN(C)C)cnc2O[C@@H]1CN(C)C(=O)Cc1cccnc1 | 6.92% |
| C[C@@H]1CCCCO[C@@H](CN(C)S(C)(=O)=O)[C@@H](C)CN([C@@H](C)CO)C(=O)c2cc(NS(=O)(=O)c3ccc(Cl)cc3)ccc2O1 | -9.73% |
| C[C@H](CO)N1C[C@H](C)[C@@H](CN(C)Cc2ccc3c(c2)OCO3)Oc2ccc(NC(=O)Nc3ccc(F)cc3)cc2C1=O | -6.58% |
| COC(=O)c1ccc(NC(=O)CSc2nc(N)c(NC(=O)c3ccc(Br)o3)c(=O)[nH]2)cc1 | -4.82% |
| COc1ccc(CN2[C@H](CO)[C@@H]3c4ccccc4N(C(=O)C4CC4)C[C@@H]32)cc1 | 26.1% (active) |
| CN(C)CC(=O)N[C@@H]1C[C@@H]2O[C@H](CO)CC[C@@H]2O[C@@H]1CCc1ccc(C#Cc2ccccc2)cc1 | 6.51% |
| CO[C@H]1CN(C)C(=O)c2cc(NC(=O)c3cnccn3)ccc2OC[C@@H](C)N(CC2CC2)C[C@@H]1C | 26.7% (active) |
| C[C@H]1CN([C@@H](C)CO)C(=O)Cc2cc(NC(=O)CCCCCC(=O)Nc3ccccc3N)ccc2O[C@H]1CN(C)C(=O)Nc1ccc(F)cc1 | 6.87% |
| COCC(=O)N1[C@H](C(=O)N2CCN(C)CC2)[C@@H](CO)[C@@H]2Cn3c(ccc(C4=CCCC4)c3=O)[C@@H]21 | -7.88% |
| C[C@@H]1CN([C@@H](C)CO)C(=O)c2cccc(NC(=O)NC3CCCCC3)c2O[C@@H]1CN(C)CC1CCCCC1 | 12.9% |
| Cc1noc(C)c1S(=O)(=O)N(C)C[C@@H]1OCCCC[C@H](C)Oc2ccc(NC(=O)CCC(F)(F)F)cc2C(=O)N([C@H](C)CO)C[C@H]1C | 18.7% |
| CO[C@@H]1CN(C)C(=O)c2cc(NS(=O)(=O)c3ccccc3)ccc2OC[C@@H](C)N(C(=O)NC(C)C)C[C@@H]1C | 10.4% |

| Compound | CPE inhibition |
| --- | --- |
| COc1cccc(S(=O)(=O)N[C@H]2C=C[C@H](CC(=O)NCc3ccc(Cl)cc3)O[C@@H]2CO)c1 | 23.8% (active) |
| C[C@H]([C@@H](O)[C@@H](O)[C@@H](C)C(C)(C)C)[C@H]1CC[C@H]2C3CC[C@H]4C[C@H](OS(=O)(=O)O)[C@@H](OS(=O)(=O)O)C[C@]4(C)[C@H]3CC[C@]12C (stereo partly specified) | -2.49% |
| CCCC#Cc1cnc2c(c1)C(=O)N([C@H](C)CO)C[C@@H](C)[C@@H](CN(C)C(=O)Nc1ccccc1F)O2 | -4.21% |
| Cc1ccc(S(=O)(=O)Nc2ccc3c(c2)C(=O)N(C)[C@H]2CC[C@H](CC(=O)O)O[C@H]2CO3)cc1 | 4.91% |
| CCCCNc1c(-c2cccc(Sc3ccc(OC)cc3)c2)nc2ccccn12 | -17.2% |
| C[C@@H]1CN([C@H](C)CO)C(=O)c2cccc(NS(=O)(=O)c3ccc(Cl)cc3)c2O[C@@H]1CN(C)C(=O)Nc1cccc2ccccc12 | -5.49% |
| CCC(=O)Nc1ccc2c(c1)C(=O)N(C)[C@@H]1CC[C@H](CC(=O)NCc3ccccc3)O[C@H]1CO2 | -3.19% |
| C[C@@H]1CN([C@H](C)CO)C(=O)c2cccc(NC(=O)C3CC3)c2O[C@@H]1CN(C)C(=O)Nc1ccccc1 | 8.03% |
| C[C@H](CO)N1C[C@H](C)[C@H](CN(C)C)Oc2ccc(NC(=O)Cc3ccccc3)cc2CC1=O | 9.5% |
| CCc1cnc(N2[C@H](C#N)[C@H](c3ccc(C4=CCCC4)cc3)[C@@H]2CO)s1 | 42.6% (active) |
| COc1cc(CN2CC3(CN(S(=O)(=O)c4cn(C)cn4)C3)c3c(n(C)c4cc(OC)ccc34)[C@H]2CO)cc(OC)c1 | 58.8% (active) |
| COc1cccc(-c2cn(CC[C@H]3CC[C@H](NC(=O)CN(C)C)[C@H](CO)O3)nn2)c1 | -8.73% |
| C[C@@H]1CCCCO[C@@H](CN(C)S(=O)(=O)c2ccccc2)[C@@H](C)CN([C@@H](C)CO)C(=O)c2cc(NS(=O)(=O)c3cn(C)cn3)ccc2O1 | -3.06% |
| C[C@@H]1CCCCO[C@H](CN(C)S(=O)(=O)c2ccc(Cl)cc2)[C@H](C)CN([C@@H](C)CO)C(=O)c2cc(NS(=O)(=O)c3cccs3)ccc2O1 | 63.8% (active) |
| Cc1noc(C)c1NC(=O)N(C)C[C@@H]1Oc2ccc(NC(=O)Nc3ccc4c(c3)OCO4)cc2CC(=O)N([C@H](C)CO)C[C@H]1C | 9.34% |
| O=C(C[C@@H]1CC[C@H](NS(=O)(=O)c2cccc(F)c2)[C@H](CO)O1)N1CCCCC1 | -2.32% |
| C[C@H]1CN([C@@H](C)CO)C(=O)c2cccc(NC(=O)C3CCOCC3)c2O[C@@H]1CN(C)C | 39.5% (active) |
| C[C@H](CO)N1C[C@H](C)[C@H](CN(C)Cc2ccc(C(F)(F)F)cc2)Oc2ccc(NC(=O)CCCCCC(=O)Nc3ccccc3N)cc2CC1=O | 30.6% (active) |
| Cc1ccccc1NC(=O)Cc1nc(COC(=O)C(C)(C)Oc2ccc(Cl)cc2)cs1 | 45.3% (active) |
| COc1ccc2c3c([nH]c2c1)[C@H](CO)N(C(=O)CN1CCOCC1)CC31CN(C(C)=O)C1 | 4.54% |
| COc1ccc(SSc2ccc(OC)cc2C(=O)O)c(C(=O)O)c1 | 2.7% |
| C[C@@H]1CCCCO[C@@H](CN(C)C(=O)Nc2ccc(C(F)(F)F)cc2)[C@H](C)CN([C@H](C)CO)C(=O)c2cc(NC(=O)c3ccccc3)ccc2O1 | 4.25% |
| CCOc1ccc(C(=O)Nc2ccc(S(=O)(=O)Nc3cc(C)on3)cc2)cc1 | 1.57% |
